Test results as given in PubChem BioAssay (NCATS).
Inconclusive results are not listed. Calls of active or inactive are those of the source. Unless noted, calls come from the whole dose curve; as a rule, active = well fitted curve in the direction sought with a large enough effect; inconclusive = small, poorly fitted or top-dose-only effect, or another doubt; inactive = no such curve, though single readings can be large; an effect the other way counts as inactive or inconclusive.

Legend:
[1] = target: Alpha-galactosidase (Coffea arabica) (UniProt Q42656); test: Counterscreen for Glucocerebrosidase Inhibitors: qHTS Assay for Coffee Bean alpha-Galactosidase at pH 4.5 (AID 957);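 note: plate controls were enzyme alone for no effect and no enzyme for full effect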
Method in brief: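 Coffee bean alpha-galactosidase 2 nM, substrate 4-MU-alpha-Gal 80 uM, pH 4.5 citrate/Tween-20, 20 min RT. Cpd titration 0.7 nM–77 uM. Stop pH 10, fluorescence 365/440 nm; Hill-equation AC50.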

[2] = qHTS Assay for Lipid Storage Modulators (AID 1519; calls by dose curve; note: potency is the fitted concentration of half-maximal effect; for activity change, negative = inhibition: % is set by controls: 0 for no effect and ±100 for the full control effect); conditions: Drosophila S3 cells, BODIPY lipid droplet/cell ratio, laser cytometry, cells loaded with oleic acid
Method in brief: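 Cells seeded at 5,000 per well were treated with compounds over a concentration series and loaded with oleic acid (400 uM, as added). Lipid droplet fluorescence (488 nm excitation, 500-530 nm channel) was read by laser-scanning cytometry and normalized to 20 uM Triacsin C.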

[3] = target: Cytochrome P450 3A4 (Homo sapiens) (UniProt P08684); test: qHTS Assay for Inhibitors and Substrates of Cytochrome P450 3A4 (AID 884); note: nearly all actives have a fitted effect of over 50% in size; note: potency is the fitted concentration of half-maximal effect; for activity change, negative = inhibition: % is set by controls: 0 for no effect and ±100 for the full control effect
Method in brief: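 20 nM human CYP3A4 with 25 uM Luciferin-PPXE (at KM) in 200 mM KPO4, preincubated 10 min with compound; NADPH regeneration started a 60 min RT reaction. Luciferin detected by luminescence, normalized to 57 uM ketoconazole as full inhibition.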

[4] = Confirmation and Secondary Assay for Modulators of Hemoglobin Beta Chain Splicing at IVS2 654 locus (AID 910);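 note: per-well total GFP intensity by laser scanning cytometry after 2-day treatment; % of control where 0% means no effect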
Method in brief: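 HeLa cells stably carrying EGFP interrupted by mutant beta-globin IVS2-654 intron (CMV-driven) were treated with compound for 2 days at 37C; corrected splicing was scored as total peak GFP intensity per well (488 nm excitation, 500-520 nm emission).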

[5] = Confirmation and Secondary Assay for Modulators of Hemoglobin Beta Chain Splicing at IVS2 705 locus (AID 930);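 note: HeLa cells stably expressing the EGFP-705 splicing reporter; % of control where 0% means no effect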
Method in brief: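 Restored EGFP fluorescence after 2-day compound exposure reports splicing correction in IVS2-705 EGFP reporter HeLa cells; positive control was 500 nM splice-blocking PNA oligo. Signal measured as well total peak GFP intensity (488 nm excitation).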

[6] = target: Cytochrome P450 3A4 (Homo sapiens) (UniProt P08684); test: qHTS Assay for Activators of Cytochrome P450 3A4 (AID 885); note: nearly all actives have a fitted effect of over 65% in size
Method in brief: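 Human CYP3A4 (20 nM) with Luciferin-PPXE at 25 uM (its KM) in 200 mM KPO4; 10 min compound preincubation, then NADPH regeneration and 60 min reaction at RT. Luciferin read by luminescence; normalized to 57 uM ketoconazole full inhibition.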

[7] = target: Cytochrome P450 2D6 (Homo sapiens) (UniProt P10635); test: Cytochrome P450 family 2 subfamily D member 6 (CYP2D6) small molecule antagonists: luciferase biochemical (cell-free) qHTS assay (AID 1645840; active = well fitted curve in the direction sought with a large enough effect in the repeat runs; an effect the other way counts as inactive or inconclusive; note: nearly all actives have a fitted effect of over 55% in size; note: potency is the fitted concentration of half-maximal effect; for activity change, negative = inhibition: % is set by controls: 0 for no effect and ±100 for the full control effect)
Method in brief: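 P450-Glo luminescent screen: recombinant CYP2D6 enzyme–proluciferin substrate mix preincubated with compound 10 min at room temperature, then NADPH regeneration added for 1 h at room temperature. Detection reagent added for 20 min; luciferin light read as relative luminescence units.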

[8] = measured here: cell count channel max response
[9] = measured here: lipid channel max response

Chain of Cytochrome P450 3A4 (Homo sapiens) (P08684 whole entry, looked up): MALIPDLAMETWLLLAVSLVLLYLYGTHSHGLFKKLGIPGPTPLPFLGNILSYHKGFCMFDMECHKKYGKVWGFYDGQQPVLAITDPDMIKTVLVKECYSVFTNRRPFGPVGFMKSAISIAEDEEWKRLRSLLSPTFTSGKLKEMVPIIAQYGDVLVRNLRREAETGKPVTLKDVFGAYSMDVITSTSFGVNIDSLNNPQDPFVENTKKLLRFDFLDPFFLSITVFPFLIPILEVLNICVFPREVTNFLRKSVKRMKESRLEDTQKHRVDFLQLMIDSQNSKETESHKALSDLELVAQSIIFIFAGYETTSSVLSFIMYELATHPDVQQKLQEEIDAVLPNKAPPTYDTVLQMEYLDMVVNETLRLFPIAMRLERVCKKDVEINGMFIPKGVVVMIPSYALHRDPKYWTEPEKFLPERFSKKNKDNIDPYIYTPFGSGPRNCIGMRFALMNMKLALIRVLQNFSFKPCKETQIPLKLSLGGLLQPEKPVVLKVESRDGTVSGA
Chain of Alpha-galactosidase (Coffea arabica) (Q42656 whole entry, looked up): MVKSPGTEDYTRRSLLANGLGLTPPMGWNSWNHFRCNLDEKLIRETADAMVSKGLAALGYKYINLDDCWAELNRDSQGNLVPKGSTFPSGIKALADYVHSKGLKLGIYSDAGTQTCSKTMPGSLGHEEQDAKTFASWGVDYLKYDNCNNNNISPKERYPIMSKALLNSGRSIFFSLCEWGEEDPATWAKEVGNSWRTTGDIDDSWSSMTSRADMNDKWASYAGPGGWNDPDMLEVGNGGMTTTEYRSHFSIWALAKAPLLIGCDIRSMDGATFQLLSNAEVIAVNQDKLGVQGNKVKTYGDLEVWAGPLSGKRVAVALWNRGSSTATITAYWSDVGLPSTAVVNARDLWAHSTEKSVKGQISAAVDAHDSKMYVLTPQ
Chain of Cytochrome P450 2D6 (Homo sapiens) (P10635 whole entry, looked up): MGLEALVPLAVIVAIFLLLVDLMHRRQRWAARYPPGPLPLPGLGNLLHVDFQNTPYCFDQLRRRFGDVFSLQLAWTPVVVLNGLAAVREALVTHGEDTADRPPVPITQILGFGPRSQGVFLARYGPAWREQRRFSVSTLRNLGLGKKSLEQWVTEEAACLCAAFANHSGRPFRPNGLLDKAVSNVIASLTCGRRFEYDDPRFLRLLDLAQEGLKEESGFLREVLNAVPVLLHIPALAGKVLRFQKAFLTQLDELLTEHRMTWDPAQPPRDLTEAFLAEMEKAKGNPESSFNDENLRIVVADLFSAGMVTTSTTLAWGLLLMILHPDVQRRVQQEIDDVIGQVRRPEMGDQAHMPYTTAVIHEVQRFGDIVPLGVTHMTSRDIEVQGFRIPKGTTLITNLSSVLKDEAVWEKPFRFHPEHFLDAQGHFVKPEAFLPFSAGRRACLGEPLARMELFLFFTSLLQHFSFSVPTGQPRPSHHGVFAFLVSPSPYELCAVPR

COc1cc([C@H]2c3cc4c(cc3[C@@H](O)[C@@H]3COC(=O)[C@H]23)OCO4)cc(OC)c1OC
outcome [1]: inactive | activity change, negative = inhibition ([2]; at 25.7 µM (top of the series)): -6.44% (inactive) | max response [2, 8]: -10.2% | max response [2, 9]: -15%

C[C@@]12CCC3C(CCC4=CC(=O)CC[C@]43C)C1CCC2O (some centres not stated)
Potency [3]: inactive | Potency [4]: inactive | activity change, negative = inhibition ([2]; at 57.5 µM (top of the series)): -1.38% (inactive) | max response [2, 8]: 0.874% | max response [2, 9]: 1.24%

CNC(=O)O/N=C(/C)SC
Potency [3]: inactive | Potency [4]: inactive | Potency [5]: inactive | activity change, negative = inhibition ([2]; at 57.5 µM (top of the series)): 3.26% (inactive) | max response [2, 8]: 16.3% | max response [2, 9]: 20.1%

CC(=O)OC1CC2C(C)(C)C(O)C=C[C@@]2(C)C2CC[C@]3(C)C(=CC(=O)OC3c3ccoc3)[C@]12C (some centres not stated)
Potency [6]: inactive | Potency [4]: inactive | activity change, negative = inhibition ([2]; at 57.5 µM (top of the series)): 6.31% (inactive) | max response [2, 8]: -2.89% | max response [2, 9]: 6.06%

COc1cc2c(cc1OC)[C@@H]1C(=O)c3ccc4oc(C(C)C)cc4c3OC1CO2 (some centres not stated)
Potency [4]: inactive | Potency [5]: inactive | Potency [2]: 2510 nM (active) | max response [2, 8]: -28.2% | max response [2, 9]: -80.9%

C[C@@]12CC(c3ccoc3)OC(=O)C1CC[C@@]1(C)C2C2C=C[C@@]1(O)C(=O)O2 (some centres not stated)
Potency [3]: inactive | Potency [4]: inactive | activity change, negative = inhibition ([2]; at 57.5 µM (top of the series)): 2.16% (inactive) | max response [2, 8]: 24.2% | max response [2, 9]: 26.2%

CCN=C1Nc2ccc(Cl)cc2C(C)(c2ccccc2)O1 (configuration not stated)
Potency [7]: 10700 nM (active)

CCN1C[C@@]2(C)CC[C@@H](OC)[C@@]34C2C(O)[C@@]2(OCO[C@]25CC(OC)C2C[C@@]3(O)C5C2O)C14 (some centres not stated)
Potency [6]: inactive | Potency [4]: inactive | Potency [5]: inactive | activity change, negative = inhibition ([2]; at 57.5 µM (top of the series)): 2.86% (inactive) | max response [2, 8]: 1.33% | max response [2, 9]: 4.66%

COc1cc2c(cc1O)CCNC2C (configuration not stated)
Potency [3]: inactive | Potency [4]: inactive | activity change, negative = inhibition ([2]; at 57.5 µM (top of the series)): 6.98% (inactive) | max response [2, 8]: 8.33% | max response [2, 9]: 17.5%

CCCCCCC(C)OC(=O)COc1ccc(Cl)cc1Cl (configuration not stated)
Potency [3]: inactive | Potency [4]: inactive | Potency [5]: inactive | activity change, negative = inhibition ([2]; at 57.5 µM (top of the series)): 1.06% (inactive) | max response [2, 8]: 1.5% | max response [2, 9]: 2.82%

COc1cc(OC)c2c(c1)OC(c1ccc(OC)c(OC)c1)C(O)C2 (configuration not stated)
Potency [3]: inactive | Potency [4]: inactive | Potency [5]: inactive | activity change, negative = inhibition ([2]; at 57.5 µM (top of the series)): 10.8% (inactive) | max response [2, 8]: 10.1% | max response [2, 9]: 29.4%

CN1CC(CNC(=O)OCc2ccccc2)CC2c3cccc4c3c(cn4C)CC21 (configuration not stated)
Potency [4]: inactive | Potency [5]: inactive | activity change, negative = inhibition ([2]; at 57.5 µM (top of the series)): 7.09% (inactive) | max response [2, 8]: -1.98% | max response [2, 9]: 5.84%

C[C@]12CCC3C(CC[C@]4(O)CC(O)CC[C@@]34C=O)[C@]1(O)CCC2C1=CC(=O)OC1 (some centres not stated)
Potency [4]: inactive | Potency [5]: inactive | activity change, negative = inhibition ([2]; at 57.5 µM (top of the series)): -3.74% (inactive) | max response [2, 8]: 12.5% | max response [2, 9]: 11%

CC1CC[C@@]2(OC1)OC1C(O)C3C4CC[C@H]5CC(O[C@@H]6O[C@@H](CO)[C@H](OC7OC(CO)C(O)C(OC8OCC(O)C(O)[C@H]8O)[C@@H]7O[C@@H]7OC(CO)[C@H](O)[C@@H](O[C@@H]8OC(CO)C(O)C(O)C8O)C7O)C(O)C6O)C(O)C[C@]5(C)C4CC[C@]3(C)C1C2C (some centres not stated)
Potency [4]: inactive | Potency [5]: inactive | activity change, negative = inhibition ([2]; at 57.5 µM (top of the series)): -0.601% (inactive) | max response [2, 8]: -28.8% | max response [2, 9]: -26%

C[C@@]12CCC(=O)C[C@@H]1CC[C@@H]1[C@@H]2CC[C@]2(C)C(=O)CC[C@@H]12
Potency [3]: inactive | Potency [4]: inactive | Potency [5]: inactive | activity change, negative = inhibition ([2]; at 57.5 µM (top of the series)): 6.14% (inactive) | max response [2, 8]: 2.79% | max response [2, 9]: 10.6%

O=C(NC(=O)c1ccccc1Cl)Nc1ccc(OC(F)(F)F)cc1
Potency [3]: inactive | Potency [4]: inactive | Potency [5]: inactive | activity change, negative = inhibition ([2]; at 57.5 µM (top of the series)): 8.39% (inactive) | max response [2, 8]: 0.34% | max response [2, 9]: 9.8%

CC(C)C[C@H]1C(=O)N2CCC[C@@H]2[C@]2(O)O[C@](NC(=O)[C@H]3C=C4c5cccc6[nH]c(Br)c(c56)C[C@H]4N(C)C3)(C(C)C)C(=O)N12
outcome [1]: inactive | activity change, negative = inhibition ([2]; at 25.7 µM (top of the series)): -0.675% (inactive) | max response [2, 8]: -7.2% | max response [2, 9]: -5.42%

CCN(CC)N(O)N=O
Potency [7]: inactive

NC(N)=NN=Cc1c(Cl)cccc1Cl
outcome [1]: inactive | activity change, negative = inhibition ([2]; at 25.7 µM (top of the series)): -2.38% (inactive) | max response [2, 8]: -4.82% | max response [2, 9]: -7.49%

c1cc2c(cc1C1OC[C@@H]3C(c4ccc5c(c4)OCO5)OCC13)OCO2 (some centres not stated)
Potency [3]: 79.4 nM (active) | Potency [6]: inactive | Potency [4]: inactive | Potency [5]: inactive | activity change, negative = inhibition ([2]; at 57.5 µM (top of the series)): 7.47% (inactive) | max response [2, 8]: 12.5% | max response [2, 9]: 26%
